Columns and labels:
[1] = target: Leukocyte tyrosine kinase receptor (Homo sapiens) (UniProt P29376); details: at 1 µM;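 note: each value is the mean inhibition of LTK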
[2] = target: Tyrosine-protein kinase Lyn (Homo sapiens) (UniProt P07948); details: at 0.1 µM
[3] = target: Tyrosine-protein kinase Lyn (Homo sapiens) (UniProt P07948); details: at 1 µM
[4] = target: Tyrosine-protein kinase Lyn (Homo sapiens) (UniProt P07948); details: at 0.1 µM; remark: listed apart in the source
[5] = target: Tyrosine-protein kinase Lyn (Homo sapiens) (UniProt P07948); details: at 1 µM; remark: listed apart in the source
[6] = target: T1, Tyrosine-protein kinase Mer (Homo sapiens) (UniProt Q12866); details: at 0.1 µM
T1 sequence (whole entry): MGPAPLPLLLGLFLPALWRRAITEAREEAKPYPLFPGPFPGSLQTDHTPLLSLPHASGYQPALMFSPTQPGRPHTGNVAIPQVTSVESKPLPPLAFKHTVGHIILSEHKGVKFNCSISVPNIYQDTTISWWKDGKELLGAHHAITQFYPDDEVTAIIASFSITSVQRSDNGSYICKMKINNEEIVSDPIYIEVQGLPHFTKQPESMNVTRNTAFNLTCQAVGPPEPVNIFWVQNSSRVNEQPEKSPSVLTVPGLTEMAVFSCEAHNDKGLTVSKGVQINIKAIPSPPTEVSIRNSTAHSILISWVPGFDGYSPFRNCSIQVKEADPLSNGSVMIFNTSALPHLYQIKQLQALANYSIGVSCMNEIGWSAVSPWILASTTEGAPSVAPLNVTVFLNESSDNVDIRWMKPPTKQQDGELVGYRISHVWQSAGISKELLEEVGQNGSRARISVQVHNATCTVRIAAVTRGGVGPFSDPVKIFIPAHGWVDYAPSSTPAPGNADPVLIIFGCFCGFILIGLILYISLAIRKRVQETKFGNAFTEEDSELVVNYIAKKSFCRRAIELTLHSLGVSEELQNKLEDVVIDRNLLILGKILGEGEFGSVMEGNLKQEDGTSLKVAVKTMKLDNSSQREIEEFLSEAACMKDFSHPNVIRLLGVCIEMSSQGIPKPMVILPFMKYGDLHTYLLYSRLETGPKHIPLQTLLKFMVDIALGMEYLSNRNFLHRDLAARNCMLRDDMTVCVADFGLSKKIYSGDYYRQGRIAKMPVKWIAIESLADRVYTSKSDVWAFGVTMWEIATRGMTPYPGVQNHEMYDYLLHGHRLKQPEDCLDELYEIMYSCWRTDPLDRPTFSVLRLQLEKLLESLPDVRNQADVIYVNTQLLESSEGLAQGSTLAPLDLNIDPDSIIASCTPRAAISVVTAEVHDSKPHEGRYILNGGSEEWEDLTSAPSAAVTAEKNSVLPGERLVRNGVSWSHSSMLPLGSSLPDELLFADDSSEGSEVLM

[7] = target: T1, Tyrosine-protein kinase Mer (Homo sapiens); details: at 1 µM
[8] = target: Hepatocyte growth factor receptor (Homo sapiens) (UniProt P08581); details: at 0.1 µM
[9] = target: Hepatocyte growth factor receptor (Homo sapiens) (UniProt P08581); details: at 1 µM
[10] = target: T2, Muscle, skeletal receptor tyrosine-protein kinase (Homo sapiens) (UniProt O15146); details: at 0.1 µM
T2 sequence (whole entry): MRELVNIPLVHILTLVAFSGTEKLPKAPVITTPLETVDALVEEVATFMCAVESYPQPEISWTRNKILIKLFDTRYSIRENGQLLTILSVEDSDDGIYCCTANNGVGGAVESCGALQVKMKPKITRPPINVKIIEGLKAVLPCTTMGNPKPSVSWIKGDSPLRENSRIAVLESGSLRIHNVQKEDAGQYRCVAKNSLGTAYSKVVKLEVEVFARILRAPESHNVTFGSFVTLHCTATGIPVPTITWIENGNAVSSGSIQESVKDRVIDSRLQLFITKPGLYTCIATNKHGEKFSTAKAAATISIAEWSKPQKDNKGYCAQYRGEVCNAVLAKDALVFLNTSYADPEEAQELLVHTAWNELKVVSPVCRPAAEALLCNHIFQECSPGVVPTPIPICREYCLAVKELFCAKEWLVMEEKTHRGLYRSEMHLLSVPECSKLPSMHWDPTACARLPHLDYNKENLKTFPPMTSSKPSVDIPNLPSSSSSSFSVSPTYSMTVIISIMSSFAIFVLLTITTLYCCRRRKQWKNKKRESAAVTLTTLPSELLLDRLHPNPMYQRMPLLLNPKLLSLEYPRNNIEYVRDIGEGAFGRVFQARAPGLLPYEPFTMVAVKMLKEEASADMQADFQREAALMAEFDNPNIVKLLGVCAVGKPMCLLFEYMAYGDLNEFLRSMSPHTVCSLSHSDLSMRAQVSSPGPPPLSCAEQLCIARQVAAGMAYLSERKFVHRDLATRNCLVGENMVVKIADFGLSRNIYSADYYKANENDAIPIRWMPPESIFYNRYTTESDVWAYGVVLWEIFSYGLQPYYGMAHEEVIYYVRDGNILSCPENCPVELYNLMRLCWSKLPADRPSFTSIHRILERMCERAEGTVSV

[11] = target: T2, Muscle, skeletal receptor tyrosine-protein kinase (Homo sapiens); details: at 1 µM
[12] = target: Platelet-derived growth factor receptor alpha (Homo sapiens) (UniProt P16234); details: at 0.1 µM
[13] = target: Platelet-derived growth factor receptor alpha (Homo sapiens) (UniProt P16234); details: at 1 µM
[14] = tested on: Platelet-derived growth factor receptor alpha (Homo sapiens), P16234 [D842V]; details: at 0.1 µM
[15] = tested on: Platelet-derived growth factor receptor alpha (Homo sapiens), P16234 [D842V]; details: at 1 µM
[16] = tested on: Platelet-derived growth factor receptor alpha (Homo sapiens), P16234 [T674I]; details: at 0.1 µM
[17] = tested on: Platelet-derived growth factor receptor alpha (Homo sapiens), P16234 [T674I]; details: at 1 µM
[18] = tested on: Platelet-derived growth factor receptor alpha (Homo sapiens), P16234 [V561D]; details: at 0.1 µM
[19] = tested on: Platelet-derived growth factor receptor alpha (Homo sapiens), P16234 [V561D]; details: at 1 µM
[20] = target: Platelet-derived growth factor receptor beta (Homo sapiens) (UniProt P09619); details: at 0.1 µM;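 note: reported value is the mean percent inhibition of the kinase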

Sequence of Platelet-derived growth factor receptor alpha (Homo sapiens), P16234 [V561D] (P16234 whole entry V561D): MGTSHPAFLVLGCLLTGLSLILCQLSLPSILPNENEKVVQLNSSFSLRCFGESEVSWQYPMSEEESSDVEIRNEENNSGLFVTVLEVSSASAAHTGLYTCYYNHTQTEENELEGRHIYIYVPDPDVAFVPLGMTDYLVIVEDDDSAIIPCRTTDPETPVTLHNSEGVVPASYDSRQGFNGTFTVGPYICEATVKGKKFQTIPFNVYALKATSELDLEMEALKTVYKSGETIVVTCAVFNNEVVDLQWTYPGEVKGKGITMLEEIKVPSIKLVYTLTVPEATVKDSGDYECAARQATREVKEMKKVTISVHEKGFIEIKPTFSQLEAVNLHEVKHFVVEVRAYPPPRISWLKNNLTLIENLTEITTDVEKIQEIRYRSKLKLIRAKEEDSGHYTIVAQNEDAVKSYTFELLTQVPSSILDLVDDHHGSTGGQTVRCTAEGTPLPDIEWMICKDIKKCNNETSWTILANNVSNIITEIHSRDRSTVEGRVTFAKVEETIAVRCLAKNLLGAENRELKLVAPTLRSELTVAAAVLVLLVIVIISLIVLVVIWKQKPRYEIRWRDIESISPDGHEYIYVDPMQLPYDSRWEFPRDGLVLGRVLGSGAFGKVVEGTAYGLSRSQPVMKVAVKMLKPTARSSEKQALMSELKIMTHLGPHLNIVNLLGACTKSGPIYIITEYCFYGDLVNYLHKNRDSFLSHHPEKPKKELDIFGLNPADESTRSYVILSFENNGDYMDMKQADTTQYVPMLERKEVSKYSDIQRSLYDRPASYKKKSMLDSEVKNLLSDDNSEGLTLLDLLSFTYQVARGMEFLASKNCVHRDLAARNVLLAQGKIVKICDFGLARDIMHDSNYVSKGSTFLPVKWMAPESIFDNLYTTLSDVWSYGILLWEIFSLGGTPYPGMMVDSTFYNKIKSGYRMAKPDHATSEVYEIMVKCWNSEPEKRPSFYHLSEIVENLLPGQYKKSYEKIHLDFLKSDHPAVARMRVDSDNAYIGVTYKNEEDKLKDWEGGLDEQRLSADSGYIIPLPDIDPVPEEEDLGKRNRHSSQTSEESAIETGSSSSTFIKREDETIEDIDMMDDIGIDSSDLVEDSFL
Sequence of Leukocyte tyrosine kinase receptor (Homo sapiens) (P29376 whole entry): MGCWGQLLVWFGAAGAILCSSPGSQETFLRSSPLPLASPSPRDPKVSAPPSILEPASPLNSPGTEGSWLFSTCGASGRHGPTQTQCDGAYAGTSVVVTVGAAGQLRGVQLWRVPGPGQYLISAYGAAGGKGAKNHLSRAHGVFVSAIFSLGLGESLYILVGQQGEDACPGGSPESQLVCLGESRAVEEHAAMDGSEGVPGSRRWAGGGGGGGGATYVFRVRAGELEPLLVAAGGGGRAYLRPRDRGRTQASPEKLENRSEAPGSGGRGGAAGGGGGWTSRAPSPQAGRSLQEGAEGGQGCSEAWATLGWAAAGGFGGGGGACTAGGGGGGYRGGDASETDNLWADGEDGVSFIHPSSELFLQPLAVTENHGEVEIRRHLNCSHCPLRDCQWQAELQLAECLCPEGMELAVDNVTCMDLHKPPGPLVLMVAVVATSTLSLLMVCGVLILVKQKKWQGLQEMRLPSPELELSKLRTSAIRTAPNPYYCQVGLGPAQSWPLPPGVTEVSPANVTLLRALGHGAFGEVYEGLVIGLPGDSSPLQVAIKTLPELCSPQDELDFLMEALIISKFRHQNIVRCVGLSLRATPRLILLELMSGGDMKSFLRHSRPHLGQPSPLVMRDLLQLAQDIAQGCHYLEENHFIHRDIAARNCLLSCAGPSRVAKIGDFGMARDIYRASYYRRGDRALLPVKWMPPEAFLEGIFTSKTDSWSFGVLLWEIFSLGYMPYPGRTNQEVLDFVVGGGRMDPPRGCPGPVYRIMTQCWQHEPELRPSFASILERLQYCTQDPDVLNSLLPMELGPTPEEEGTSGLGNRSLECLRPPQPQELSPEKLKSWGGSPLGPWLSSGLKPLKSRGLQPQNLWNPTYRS
Sequence of Tyrosine-protein kinase Lyn (Homo sapiens) (P07948 2-512 limits assumed): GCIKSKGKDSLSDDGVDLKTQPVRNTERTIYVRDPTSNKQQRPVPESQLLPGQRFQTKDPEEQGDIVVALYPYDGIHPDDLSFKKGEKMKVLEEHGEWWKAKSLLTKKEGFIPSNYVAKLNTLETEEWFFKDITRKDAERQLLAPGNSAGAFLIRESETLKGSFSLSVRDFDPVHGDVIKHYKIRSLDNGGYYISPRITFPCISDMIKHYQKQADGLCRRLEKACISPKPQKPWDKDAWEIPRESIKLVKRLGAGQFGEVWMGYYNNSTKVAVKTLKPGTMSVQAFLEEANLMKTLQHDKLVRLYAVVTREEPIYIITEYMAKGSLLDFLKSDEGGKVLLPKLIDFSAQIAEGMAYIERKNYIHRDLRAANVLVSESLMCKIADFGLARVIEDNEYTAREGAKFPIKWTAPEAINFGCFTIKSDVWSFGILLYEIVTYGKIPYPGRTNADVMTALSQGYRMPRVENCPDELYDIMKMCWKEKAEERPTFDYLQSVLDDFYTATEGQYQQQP
Sequence of Platelet-derived growth factor receptor alpha (Homo sapiens) (P16234 whole entry): as the sequence (P16234 whole entry V561D) above, with D561V counted along it
Sequence of Platelet-derived growth factor receptor alpha (Homo sapiens), P16234 [D842V] (P16234 whole entry D842V): as the sequence (P16234 whole entry V561D) above, with D561V, D842V counted along it

Compound	inhibition [1]	inhibition [2]	inhibition [3]	inhibition [4]	inhibition [5]	inhibition [6]	inhibition [7]	inhibition [8]	inhibition [9]	inhibition [10]	inhibition [11]	inhibition [12]	inhibition [13]	inhibition [14]	inhibition [15]	inhibition [16]	inhibition [17]	inhibition [18]	inhibition [19]	inhibition [20]
CS(=O)(=O)Nc1cccc(-c2ccc3c(NC(=O)C4CC4)n[nH]c3c2)c1	1.06%	1.17%	1.49%	0.4%	-0.21%	1.36%	1.01%	5.25%	1.91%	0.75%	3.16%	3.7%	13.2%	4.33%	8.89%	0.91%	-1.66%	1.13%	6.51%	-2.19%
[O-][S+]1CCN(Cc2ccc(-c3ccc4ncnc(Nc5ccc(OCc6ccccc6)c(Cl)c5)c4c3)o2)CC1	7.75%	1.18%	6.07%	-1.3%	3.42%	7.08%	48.2%	3.11%	5.04%	1.43%	1.01%	6.03%	11.8%	0.45%	1.95%	3.64%	7.9%	3.07%	6.09%	3.07%
COC(=O)Nc1nc2cc(Oc3ccc(NC(=O)Nc4cccc(Br)c4)cc3)ccc2[nH]1	3.57%	9.62%	15.2%	7.97%	13.8%	1.37%	3.46%	3.78%	6.03%	22.3%	49.3%	75.2%	87.4%	5.64%	13.8%	83.8%	98.1%	84%	94.6%	17.4%
CN1CCN(C(=O)c2ccc(NC(=O)Nc3ccc(N(C)c4ccnc(Nc5ccc(CS(C)(=O)=O)cc5)n4)cc3)cc2)CC1	10.7%	2.45%	19.7%	1.67%	18.1%	12.8%	52.3%	45.6%	77.4%	5.5%	38.9%	59.9%	77.5%	7.23%	46.1%	67.2%	85.5%	75.2%	94.1%	60.3%
Nc1nccc(-c2c(-c3ccc(F)cc3)nn3cc(C(F)(F)F)ccc23)n1	2.62%	1.67%	2.06%	1.33%	2.59%	-0.89%	0.12%	2.79%	0.01%	-1.22%	-0.61%	5.02%	5.93%	0.17%	0.96%	-0.84%	1.89%	1.05%	1.99%	0.39%
Nc1nccc(-c2c(-c3ccc(F)cc3)ncn2CCCN2CCOCC2)n1	2.3%	5.23%	9.61%	2.71%	5.84%	0.72%	2.2%	3.68%	5.4%	0.89%	3.99%	4.62%	14.7%	1.96%	6.03%	6.08%	7.81%	3.07%	8.56%	3.65%
OCc1ccc(-c2nc(-c3ccccn3)c(-c3ccc4c(c3)OCO4)[nH]2)cc1	4.28%	6.03%	6.58%	3.09%	3.31%	0.75%	1.08%	11.7%	8.92%	3.11%	3.91%	9.57%	12.2%	4.62%	6.61%	6.55%	6.47%	3.57%	7.37%	4.87%
O=S(=O)(CCOCc1ccc(-c2ccc3ncnc(Nc4ccc(OCc5cccc(F)c5)c(Cl)c4)c3c2)o1)c1ccccc1	3.13%	1.13%	2.54%	-1.61%	-0.4%	-1.18%	6.22%	0.79%	8.46%	4.67%	5.38%	4.21%	10%	0.75%	1.61%	6.02%	8.5%	3.15%	3.68%	2.33%
N#Cc1c(NC(=O)c2ccccc2F)sc2c1CCCC2	-0.82%	-0.87%	0.22%	-0.31%	0.82%	-1.5%	0.64%	10.5%	4.86%	1.84%	1.48%	1.47%	5.27%	1.43%	3.35%	1.66%	4.03%	2.72%	3.24%	1.07%
CCn1c(-c2nonc2N)nc2ccc(F)cc21	5.25%	7.21%	9.59%	3.75%	5.9%	1.51%	3.19%	8.56%	9.65%	2.27%	3.46%	9.43%	8.14%	3.01%	3.62%	8.13%	10.2%	5.36%	2.86%	5.06%
Cc1cc(Cl)cc2c1NC(=O)C2=NNc1ccc(S(N)(=O)=O)cc1	2.25%	3.74%	4.11%	2.32%	4.84%	0.38%	0.48%	-0.26%	5.08%	2.21%	0.5%	5.26%	20.5%	4.17%	9.86%	6.4%	9.82%	9.46%	25.8%	2.83%
NS(=O)(=O)c1cccc(Nc2cc(-c3ccc(F)cc3)n[nH]2)c1	4.08%	5.86%	10.7%	3.31%	8.61%	1.94%	2.95%	9.61%	4.41%	3.78%	13.7%	12.7%	36.1%	3.21%	16.6%	9.3%	43%	29.1%	50.8%	12.7%
